Experimental data as given in PubChem BioAssay (Tox21).
“And” between values parts separate entries of the source, which are not always exact repeats. Identical values can stand only once. Records with an inconclusive call do not appear. A call without a number means that no potency is given here. The source made the active and inactive calls. Unless noted, calls follow the shape of the dose curve; as a rule, active = well fitted curve in the direction sought with a large enough effect in the repeat runs; inconclusive = weak or mixed curves; inactive = flat fitted curve, though single readings scatter.

Tests used:
[1] = qHTS assay to test for compound auto fluorescence at 535 nm (green) in HEK293 cells (AID 720680)
[2] = qHTS assay to test for compound auto fluorescence at 460 nm (blue) in HEK293 cell free culture (AID 720681)
Outline: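 Test compounds were pinned into cell-free culture medium (DMEM with 10% FBS) and fluorescence was read directly at Ex/Em 405/460 nm. Signals were expressed as fluorescence equivalents of triamterene, with DMSO vehicle as control.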

[3] = qHTS assay to test for compound auto fluorescence at 535 nm (green) in HEK293 cell free culture (AID 720682)
Outline: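 Read-out: 485/535 nm fluorescence intensity, calibrated against fluorescein. Medium only (DMEM + 10% FBS, no cells); test compound or DMSO vehicle added by pintool before plate reading.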

[4] = qHTS assay to test for compound auto fluorescence at 590 nm (red) in HEK293 cell free culture (AID 720683)
Outline: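 Tox21 10K library compounds were pinned into cell-free DMEM with 10% FBS and fluorescence was read at excitation 540 nm. Activity is expressed as Rose Bengal sodium equivalency.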

[5] = qHTS assay to test for compound auto fluorescence at 590 nm (red) in HepG2 cell free culture (AID 720684)
Outline: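 Measured in medium alone (MEM containing 10% FBS) following pintool addition of compound; emission at 590 nm with 540 nm excitation, referenced to Rose Bengal sodium.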

[6] = qHTS assay to test for compound auto fluorescence at 460 nm (blue) in HepG2 cell free culture (AID 720685)
Outline: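 Compound (23 nL) or DMSO pinned into cell-free MEM with 10% FBS; blue fluorescence read at 405/460 nm excitation/emission, expressed as auto-fluorescence equivalency to triamterene.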

[7] = qHTS assay to test for compound auto fluorescence at 535 nm (green) in HepG2 cell free culture (AID 720686)
[8] = qHTS assay to test for compound auto fluorescence at 460 nm (blue) in HepG2 cells (AID 720687)
Outline: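 Cells (2,000/well in MEM with 10% FBS) attached overnight at 37 C, then were exposed to compound or DMSO for 1 hr at 37 C, 5% CO2. Fluorescence read at Ex/Em 405/460 nm, expressed as triamterene-equivalent signal.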

[9] = target: Glucocorticoid receptor (Homo sapiens) (UniProt P04150); experiment: qHTS assay to identify small molecule antagonists of the glucocorticoid receptor (GR) signaling pathway (AID 720692; active = well fitted inhibition curve with a large enough effect in the signal ratio in the repeat runs, not every such curve was filed as active; the % refers to the signal ratio; also: potency is read from the fitted curve at half-maximal effect)
Outline: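 Fluorescence from cleaved LiveBLAzer B/G FRET substrate reports GRE-driven beta-lactamase in HeLa cells; compounds are tested against 5 nM dexamethasone (final) over 18 h at 37 C, substrate incubation 2 h at room temperature.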

[10] = target: Glucocorticoid receptor (Homo sapiens) (UniProt P04150); experiment: qHTS assay to identify small molecule agonists of the glucocorticoid receptor (GR) signaling pathway (AID 720691; active = well fitted activation curve with a large enough effect in the signal ratio in the repeat runs, not every such curve was filed as active; the % refers to the signal ratio; also: potency is read from the fitted curve at half-maximal effect)
Outline: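 Beta-lactamase reporter activity, read as fluorescence intensity, was measured in GR-bla HeLa cells exposed to compounds for 18 h at 37 C and then loaded with LiveBLAzer B/G FRET substrate for 2 h at room temperature.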

Glucocorticoid receptor (Homo sapiens), sequence (P04150 whole entry, looked up): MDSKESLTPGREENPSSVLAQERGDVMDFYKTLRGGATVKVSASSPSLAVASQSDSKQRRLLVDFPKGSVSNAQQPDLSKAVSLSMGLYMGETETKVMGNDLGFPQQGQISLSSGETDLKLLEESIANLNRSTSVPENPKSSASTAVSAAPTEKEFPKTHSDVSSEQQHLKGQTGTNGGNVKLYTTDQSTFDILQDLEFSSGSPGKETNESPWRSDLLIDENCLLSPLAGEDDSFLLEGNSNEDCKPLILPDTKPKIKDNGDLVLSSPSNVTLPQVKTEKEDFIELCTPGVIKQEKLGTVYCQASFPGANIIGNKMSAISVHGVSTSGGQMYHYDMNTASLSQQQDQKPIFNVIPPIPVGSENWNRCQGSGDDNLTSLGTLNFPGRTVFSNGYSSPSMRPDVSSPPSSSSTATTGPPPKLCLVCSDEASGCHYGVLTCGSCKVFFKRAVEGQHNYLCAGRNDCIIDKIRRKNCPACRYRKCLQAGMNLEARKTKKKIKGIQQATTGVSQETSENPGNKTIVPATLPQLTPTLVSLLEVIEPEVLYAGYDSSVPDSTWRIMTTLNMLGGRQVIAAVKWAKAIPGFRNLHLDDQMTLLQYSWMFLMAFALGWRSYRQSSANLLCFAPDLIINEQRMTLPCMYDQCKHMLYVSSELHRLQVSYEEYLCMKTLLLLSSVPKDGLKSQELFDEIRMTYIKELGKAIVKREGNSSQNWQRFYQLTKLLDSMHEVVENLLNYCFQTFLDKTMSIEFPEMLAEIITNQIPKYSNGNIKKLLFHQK

SMILES	outcome [1]	Potency [2]	outcome [3]	outcome [4]	outcome [5]	Potency [6]	outcome [7]	Potency [8]	Potency [9]	Potency [10]
O=C/C(Cl)=C(/Cl)C(=O)O	inactive	inactive	inactive	inactive	inactive	inactive	inactive	inactive	48.9 µM (active) and 49 µM (active)	–
N#CCCSCCC#N	inactive	inactive	inactive	inactive	inactive	inactive	inactive	inactive	inactive	inactive
CC(C)CCCCCOC(=O)c1ccccc1C(=O)OCCCCCC(C)C	inactive	inactive	inactive	inactive	inactive	inactive	inactive	inactive	inactive	inactive
CN(C)[C@@H]1C(=O)C(C(N)=O)=C(O)[C@@]2(O)C(=O)C3=C(O)c4c(O)ccc(Cl)c4[C@@](C)(O)[C@H]3C[C@@H]12	inactive	inactive	inactive	inactive	inactive	inactive	inactive	inactive	inactive	inactive
CN(C)c1ccc(N=Nc2ccccc2)cc1	inactive	inactive	inactive	inactive	inactive	inactive	inactive	inactive	inactive	inactive
CCCCOCN(C(=O)CCl)c1c(CC)cccc1CC	inactive	inactive	inactive	inactive	inactive	inactive	inactive	inactive	21.9 µM (active)	inactive
C[C@H]1CC[C@@H]2[C@@H](C)[C@H]3[C@H](C[C@H]4[C@@H]5CC=C6CC(O[C@@H]7O[C@H](CO)[C@H](O)[C@H](O[C@@H]8O[C@H](CO)[C@@H](O)[C@H](O)[C@H]8O)[C@H]7O[C@H]7O[C@@H](C)[C@H](O)[C@@H](O)[C@H]7O)CC[C@]6(C)[C@H]5CC[C@]34C)N2C1 (stereo partly specified)	inactive	inactive	inactive	inactive	inactive	inactive	inactive	inactive	inactive	inactive
O=C(CBr)c1ccc(O)cc1	inactive	inactive	inactive	inactive	inactive	inactive	inactive	inactive	inactive	inactive
O=c1ssc(Cl)c1Cl	inactive	inactive	inactive	inactive	inactive	inactive	inactive	inactive	43.6 µM (active)	inactive
COc1cc(N)c(Cl)cc1C(=O)NC1CN2CCC1CC2 (stereo unspecified)	inactive	inactive	inactive	inactive	inactive	inactive	inactive	inactive	inactive	inactive
O=[N+]([O-])O.O=[N+]([O-])O.[Cd]	inactive	inactive	inactive	inactive	inactive	inactive	inactive	inactive	43.6 µM (active)	0.389 µM (active)
CCOP(=S)(OCC)OC(Cl)C(Cl)(Cl)Cl (stereo unspecified)	inactive	inactive	inactive	inactive	inactive	inactive	inactive	inactive	inactive	inactive
ClC1=C(Cl)[C@]2(Cl)[C@@H]3[C@@H]4C[C@@H]([C@H]5O[C@@H]45)[C@@H]3[C@@]1(Cl)C2(Cl)Cl	inactive	inactive	inactive	inactive	inactive	inactive	inactive	inactive	36.7 µM (active)	inactive
O=C(NC(=O)c1c(F)cccc1F)Nc1cc(Cl)c(OC(F)(F)C(F)F)c(Cl)c1	inactive	inactive	inactive	inactive	inactive	inactive	inactive	inactive	inactive	–
CC(C)CC(C)(c1ccc(O)cc1)c1ccc(O)cc1	inactive	inactive	inactive	inactive	inactive	inactive	inactive	inactive	19.5 µM (active)	–
C[C@]12CC[C@H]3[C@@H](CCC4=CC(=O)CC[C@@]43C)[C@@H]1CC[C@@H]2O	inactive	inactive	inactive	inactive	inactive	inactive	inactive	inactive	2.44 µM (active)	inactive
C[C@]12CC[C@@H]3c4ccc(OC(=O)N(CCCl)CCCl)cc4CC[C@H]3[C@@H]1CC[C@@H]2O	inactive	inactive	inactive	inactive	inactive	inactive	inactive	inactive	inactive	inactive
CC(C)CCCCCCCOP(=O)(Oc1ccccc1)Oc1ccccc1	inactive	inactive	inactive	inactive	inactive	inactive	inactive	inactive	inactive	inactive
O=C(CCCN1CCC2(CC1)C(=O)NCN2c1ccccc1)c1ccc(F)cc1	inactive	inactive	inactive	inactive	inactive	inactive	inactive	inactive	inactive	inactive
CC(c1ccc(O)cc1)c1ccc(O)cc1	inactive	inactive	inactive	inactive	inactive	inactive	inactive	inactive	inactive	–
c1ccc(OCC2CO2)cc1 (stereo unspecified)	inactive	inactive	inactive	inactive	inactive	inactive	inactive	inactive	inactive	inactive
ClC1=C(Cl)[C@]2(Cl)[C@H]3[C@H]([C@H]4C=C[C@H]3C4)[C@@]1(Cl)C2(Cl)Cl	inactive	inactive	inactive	inactive	inactive	inactive	inactive	inactive	49 µM (active)	inactive
CC(Cc1ccc(C(C)(C)C)cc1)CN1C[C@@H](C)O[C@@H](C)C1 (stereo partly specified)	inactive	inactive	inactive	inactive	inactive	inactive	–	inactive	inactive	inactive
O=[N+]([O-])c1ccc(Oc2ccc(C(F)(F)F)cc2[N+](=O)[O-])cc1	inactive	inactive	inactive	inactive	inactive	inactive	–	inactive	–	inactive
CN(C)S(=O)(=O)N(SC(F)(Cl)Cl)c1ccccc1	inactive	inactive	inactive	inactive	inactive	inactive	–	inactive	–	–
O=C(CCl)C(Cl)Cl	inactive	inactive	inactive	inactive	inactive	inactive	–	inactive	35 µM (active)	–
ClCc1ccc(Cl)cc1Cl	inactive	inactive	inactive	inactive	inactive	inactive	–	inactive	inactive	inactive
C=CC(=O)OCCCCOC(=O)C=C	inactive	inactive	inactive	inactive	inactive	inactive	–	inactive	24.5 µM (active)	inactive
CCCCN(CCCC)C(=S)[S-].CCCCN(CCCC)C(=S)[S-].[Zn+2]	inactive	inactive	inactive	inactive	–	inactive	inactive	inactive	–	–
C1CCC2CCCCC2C1 (stereo unspecified)	inactive	inactive	inactive	inactive	inactive	inactive	–	inactive	–	inactive
